# Assay results reported in ChEMBL document CHEMBL4513216, “Probing the Open Global Health Chemical Diversity Library for Multistage-Active Starting Points for Next-Generation Antimalarials” (ACS Infect Dis, 2020).
# In all, about 68,000 compounds went through this assay and about 2,700 (4%) showed an effect of 50% or more. The sample holds strong results, similar compounds and a random draw of the others, so the mix is not that of the screen.
# System: Plasmodium berghei
# Assay: Screen against P. berghei liver stage (PbLuc), transformed with Luciferase, at 2uM
# Assay type: functional, HepG2
# Settings: tested at 2 uM
row,SMILES,INHIBITION [%]
1,COc1ccc(CCC(=O)N(C(C)C)C2CCOCC2)cc1,20.76
2,O=C(Cc1ccc(O)c(F)c1)N1CCN(CC2CC2)[C@@H]2CS(=O)(=O)C[C@@H]21,30.42
3,Cc1cccc(CCC(=O)N2CCOCC2c2c(C)n[nH]c2C)c1 (configuration not stated),74.35
4,CC(C)CCc1nc(CNCC2CCCN2c2cccnn2)cs1 (configuration not stated),15.47
5,Cc1nn2c(nc1=O)-c1ccccc1NC2C(=O)O (configuration not stated),24.05
6,CCn1cc(-c2cc(-c3cc(CN(C)C)cs3)nc(N)c2C#N)c(C)n1,42.48
7,CN(C)Cc1cn(-c2ccccc2C(=O)NCC2CCCCN2C)cn1 (configuration not stated),87.38
8,CC(=O)NCC(=O)N1CCCC2(CCC(=O)N(CCc3c[nH]cn3)C2)C1 (configuration not stated),-53.74
9,CCN(CC)CCSc1ncnc2[nH]ncc12,-57.02
10,CCOc1cccc(NS(=O)(=O)c2cc(C)c(C(=O)O)s2)c1,40.85
11,Cc1cccc(N(C)Cc2cc(=O)n3oc(C)cc3n2)c1,4.91
12,CC1(C)Oc2ccc(NC(=O)c3ccc(=O)[nH]n3)cc2O1,10.43
13,c1cnc(N2CCC(c3nccn3CC3CC3)CC2)nc1,18.81
14,CN(Cc1ccsc1)C(=O)CN1CCOC(Cn2cncn2)C1 (configuration not stated),46.09
15,O=C(NCc1ccccn1)NCC(c1ccco1)N1CCCCC1 (configuration not stated),-18.65
16,CN(C)c1cc(C(=O)N2CCCN(Cc3cscn3)CC2)ccn1,51.21
17,CCN1CCN(C(=O)c2nc(C)n(-c3ccccc3Cl)n2)CC1,-18.67
18,COc1ccc2c(OCC(=O)NC(C)(C)C)ccnc2c1,-3.8
19,CC(C)Cc1nc(CSCC(=O)N2CCC(C)CC2)no1,-32.8
20,O=C(c1ccncc1F)N1CC[C@@H]2OC(COCC3CC3)CC[C@@H]21 (some centres not stated),27.08
21,NS(=O)(=O)c1ccc(NCc2ccco2)c2ncccc12,7.3
22,CSc1ccc(OC(C)C(=O)Nc2c(C)n[nH]c2C)cc1 (configuration not stated),3.5
23,COCC1CN(C(=O)Cc2ccccn2)Cc2ncnn2C1 (configuration not stated),-54.16
24,CN(C)CCCC(=O)NC1CC(C)(C)Cc2nc(C(C)(C)C)ncc21 (configuration not stated),35.56
25,CCCSCC(=O)NCc1cccc(CN(C)CC)c1,15.56
26,CC(C)(C)c1cn(C2CCN(C(=O)c3cnccn3)CC2)nn1,50.4
27,CCN(CCc1nccs1)C(=O)c1ccco1,44.23
